Measurements taken from PubChem BioAssay.
Potency and affinity values are given separately. Active and inactive are the calls of the source. Unless noted, the rule behind the calls is not given here.

The compounds below were run against Calcium-dependent protein kinase 1 (Plasmodium falciparum (isolate 3D7)) (UniProt P62344) (assay: PfCDPK1 kinase inhibitors, biochemical, TCAMS library (AID 1159585; cut-off not given, nearly all actives have IC50 up to about 0.98 µM;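 note: inhibitors leave more ATP so luminescence rises with inhibition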)). Conditions: recombinant PfCDPK1, Kinase-Glo ATP depletion luminescence.
Calcium-dependent protein kinase 1 (Plasmodium falciparum (isolate 3D7)), sequence (P62344 whole entry, looked up): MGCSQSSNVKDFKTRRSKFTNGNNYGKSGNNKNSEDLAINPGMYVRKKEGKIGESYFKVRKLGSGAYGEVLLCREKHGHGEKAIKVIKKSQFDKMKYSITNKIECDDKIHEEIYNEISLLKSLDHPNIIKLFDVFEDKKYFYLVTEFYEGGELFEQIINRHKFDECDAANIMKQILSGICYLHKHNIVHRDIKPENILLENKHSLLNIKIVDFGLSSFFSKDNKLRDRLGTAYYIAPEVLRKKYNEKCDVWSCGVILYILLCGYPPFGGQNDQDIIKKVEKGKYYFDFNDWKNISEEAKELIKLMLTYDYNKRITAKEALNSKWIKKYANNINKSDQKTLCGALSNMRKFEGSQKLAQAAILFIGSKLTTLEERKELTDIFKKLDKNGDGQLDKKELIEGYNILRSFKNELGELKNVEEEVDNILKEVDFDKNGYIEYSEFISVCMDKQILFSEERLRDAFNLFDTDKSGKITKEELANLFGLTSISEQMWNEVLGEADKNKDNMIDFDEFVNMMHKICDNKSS

outcome, inactive:
Cc1ccc(NC(=O)c2ccc(Cl)c(Cl)c2)cc1-c1ccc(C(=O)Nc2ccncc2)cc1
O=C(/C=C/c1ccc(C(F)(F)F)cc1)N1CCC(CCN2CCC(c3c[nH]c4ccccc34)CC2)CC1
O=C(/C=C/c1ccc(Cl)c(Cl)c1)NC1CCN(Cc2cccc(O)c2)CC1
Cc1cccc2[nH]c(-c3ccc(-c4cccc(NC(=O)Nc5ccsc5)c4)cc3)nc12
COc1ccc2nccc([C@@H](O)CN3CCC(NCc4ccc5c(c4)OCCO5)CC3)c2c1
CCN(c1ccc(F)cc1)S(=O)(=O)c1cc(Br)cc2c1N(C(=O)C1CC1)CC2
Cn1c(=N)n(CC(=O)N2CCc3ccc(Cl)cc3C2Cc2ccc(Cl)c(Cl)c2)c2ccccc21 (stereo not given)
COc1cc(C(=O)N2CCN(C(C)C)CC2)ccc1CN(C)CCCN1CCN(c2cccc(Cl)c2Cl)CC1
O=C(NCCc1ccccc1)N(Cc1ccc(-c2cccc(CN3CCNCC3)c2)cc1)C1CCN(Cc2ccccc2)CC1
Cc1cc(N2CCCC2)nc(Nc2ccc(NC(=O)c3ccccc3)cc2)n1
O=C(Cc1ccccc1)NC(CCN1CCC(O)(c2cccc(C(F)(F)F)c2)CC1)c1ccc(Cl)c(Cl)c1 (stereo not given)
Oc1ccc(CN2CC[C@@H](N3CCN(CCc4ccccc4)CC3)[C@H](O)C2)cc1Cl
Oc1c(C(Nc2nc3ccccc3s2)c2ccccc2)ccc2cccnc12 (stereo not given)
CN(C)C(CNC(=O)c1cc(-c2ccncc2)c(-c2ccc(NC(=O)Nc3cccc(Cl)c3)cc2)o1)c1ccccc1 (stereo not given)
COc1cc(NC(=O)c2sc(-c3ccc(Cl)cc3)cc2NC(=O)c2ccncc2)ccc1OCCN1CCCC1
Cc1cc(NN=Cc2ccccc2Cl)c2ccccc2n1
Cc1cc(NN=Cc2ccc([N+](=O)[O-])cc2)c2ccc(F)cc2n1
COc1ccc(C(=O)N2CCc3cc4nccc(N5CCN6CCC[C@H]6C5)c4cc32)cc1
O=C(Nc1cccc(-c2ccc(-c3nc4ccc(F)cc4[nH]3)cc2)c1)Nc1ccc(Cl)c(Cl)c1
Cc1ccc(Cn2ncc(NC3CCNCC3)c(Cl)c2=O)cc1NC(=O)Nc1ccc(-c2ccccc2)cc1
CCCCNS(=O)(=O)c1ccc(NC(=O)c2cc([N+](=O)[O-])ccc2Cl)cc1
CCNc1cc(C)nc(Nc2ccc(NC(=O)C3CCCC3)cc2)n1
COc1ccc(-n2nc(C(=O)NCCC3=CCCCC3)c3ccccc3c2=O)cc1
O=C(NCC1CCN(Cc2ccsc2)C1)c1cc(-c2cccc(C(F)(F)F)c2)cs1 (stereo not given)
COc1cc(NC(=O)/C=C/c2cccc3cc[nH]c23)ccc1OCCN(C(C)C)C(C)C
C=CCOC(=O)O[C@@H]1[C@@H](OC(=O)OCC=C)[C@@H](OC)O[C@H](COC(c2ccccc2)(c2ccccc2)c2ccccc2)[C@H]1OC(=O)OCC=C
O=C(Nc1cccnc1)c1cn(-c2ccccc2)nc1-c1cccs1
O=C(CN1CCCC1)Nc1cccc(C(=O)Nc2cccc(C(F)(F)F)c2)c1
O=S(=O)(Nc1cccc(CCN2CCC(N3CCCCC3)CC2)c1)c1cccc(C(F)(F)F)c1
Cc1cc(Cl)ccc1OC(C)C(=O)N1CCc2ccccc21 (stereo not given)
COc1cc2nc(N(C)Cc3cccc(I)c3)nc(N)c2cc1OC
O=C(Nc1cccc(OC2CCN(Cc3ccsc3)CC2)c1)c1ccc(C(F)(F)F)cc1
CC(C)CCN(Cc1cncn1Cc1ccccc1F)C(=O)c1cncc(-c2ccccc2)c1
Clc1nc2ccccn2c1C=Cc1ccc2ccccc2n1
COc1ccc(-c2cc(Nc3nc(-c4cccc(Cl)c4)nc4ccccc34)ccn2)cc1
COc1ccc(NC(=O)/C=C/c2ccccc2Cl)cc1OCCN1CCC(N2CCCC2)CC1
O=C(Nc1cccc(-c2cccc(-c3nc4ccccc4[nH]3)c2)c1)Nc1ccc(Cl)c(Cl)c1
CCNC(=O)c1ccc(-n2nc(C)cc2-c2ccccc2)cc1
CCN(CC)C(=NCCCCCCN=C(NC(N)=NCc1ccc(Cl)cc1)N(CC)CC)NC(N)=NCc1ccc(Cl)cc1
O=C(/C=C/c1ccc(Cl)c(Cl)c1)NCCCCCCN1CCCN(C(=O)Nc2cccc(Cl)c2)CC1

These compounds were tested against Plasmodium falciparum protein kinase 6 (PK6, PF3D7_1337100) (UniProt Q8IDW1) (assay: PfPK6 kinase inhibitors, biochemical, TCAMS library (AID 1159586)). Conditions: recombinant PfPK6, Kinase-Glo ATP depletion luminescence.
Plasmodium falciparum protein kinase 6 (PK6, PF3D7_1337100), sequence (Q8IDW1 1-305): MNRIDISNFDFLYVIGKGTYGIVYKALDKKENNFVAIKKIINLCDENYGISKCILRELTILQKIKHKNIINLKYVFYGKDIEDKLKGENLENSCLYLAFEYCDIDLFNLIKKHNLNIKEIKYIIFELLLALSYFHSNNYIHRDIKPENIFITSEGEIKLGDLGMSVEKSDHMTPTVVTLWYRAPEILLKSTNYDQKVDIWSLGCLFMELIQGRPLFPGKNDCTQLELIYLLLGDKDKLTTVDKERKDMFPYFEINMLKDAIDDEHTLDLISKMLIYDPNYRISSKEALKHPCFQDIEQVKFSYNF

outcome, inactive:
Cc1ccc(NC(=O)c2ccc(Cl)c(Cl)c2)cc1-c1ccc(C(=O)Nc2ccncc2)cc1
O=C(/C=C/c1ccc(C(F)(F)F)cc1)N1CCC(CCN2CCC(c3c[nH]c4ccccc34)CC2)CC1
O=C(/C=C/c1ccc(Cl)c(Cl)c1)NC1CCN(Cc2cccc(O)c2)CC1
Cc1cccc2[nH]c(-c3ccc(-c4cccc(NC(=O)Nc5ccsc5)c4)cc3)nc12
COc1ccc2nccc([C@@H](O)CN3CCC(NCc4ccc5c(c4)OCCO5)CC3)c2c1
CCN(c1ccc(F)cc1)S(=O)(=O)c1cc(Br)cc2c1N(C(=O)C1CC1)CC2
Cn1c(=N)n(CC(=O)N2CCc3ccc(Cl)cc3C2Cc2ccc(Cl)c(Cl)c2)c2ccccc21 (stereo not given)
COc1cc(C(=O)N2CCN(C(C)C)CC2)ccc1CN(C)CCCN1CCN(c2cccc(Cl)c2Cl)CC1
O=C(NCCc1ccccc1)N(Cc1ccc(-c2cccc(CN3CCNCC3)c2)cc1)C1CCN(Cc2ccccc2)CC1
Cc1cc(N2CCCC2)nc(Nc2ccc(NC(=O)c3ccccc3)cc2)n1
O=C(Cc1ccccc1)NC(CCN1CCC(O)(c2cccc(C(F)(F)F)c2)CC1)c1ccc(Cl)c(Cl)c1 (stereo not given)
Oc1ccc(CN2CC[C@@H](N3CCN(CCc4ccccc4)CC3)[C@H](O)C2)cc1Cl
Oc1c(C(Nc2nc3ccccc3s2)c2ccccc2)ccc2cccnc12 (stereo not given)
CN(C)C(CNC(=O)c1cc(-c2ccncc2)c(-c2ccc(NC(=O)Nc3cccc(Cl)c3)cc2)o1)c1ccccc1 (stereo not given)
COc1cc(NC(=O)c2sc(-c3ccc(Cl)cc3)cc2NC(=O)c2ccncc2)ccc1OCCN1CCCC1
Cc1cc(NN=Cc2ccccc2Cl)c2ccccc2n1
Cc1cc(NN=Cc2ccc([N+](=O)[O-])cc2)c2ccc(F)cc2n1
COc1ccc(C(=O)N2CCc3cc4nccc(N5CCN6CCC[C@H]6C5)c4cc32)cc1
O=C(Nc1cccc(-c2ccc(-c3nc4ccc(F)cc4[nH]3)cc2)c1)Nc1ccc(Cl)c(Cl)c1
Cc1ccc(Cn2ncc(NC3CCNCC3)c(Cl)c2=O)cc1NC(=O)Nc1ccc(-c2ccccc2)cc1
CCCCNS(=O)(=O)c1ccc(NC(=O)c2cc([N+](=O)[O-])ccc2Cl)cc1
CCNc1cc(C)nc(Nc2ccc(NC(=O)C3CCCC3)cc2)n1
COc1ccc(-n2nc(C(=O)NCCC3=CCCCC3)c3ccccc3c2=O)cc1
O=C(NCC1CCN(Cc2ccsc2)C1)c1cc(-c2cccc(C(F)(F)F)c2)cs1 (stereo not given)
COc1cc(NC(=O)/C=C/c2cccc3cc[nH]c23)ccc1OCCN(C(C)C)C(C)C
C=CCOC(=O)O[C@@H]1[C@@H](OC(=O)OCC=C)[C@@H](OC)O[C@H](COC(c2ccccc2)(c2ccccc2)c2ccccc2)[C@H]1OC(=O)OCC=C
O=C(Nc1cccnc1)c1cn(-c2ccccc2)nc1-c1cccs1
O=C(CN1CCCC1)Nc1cccc(C(=O)Nc2cccc(C(F)(F)F)c2)c1
O=S(=O)(Nc1cccc(CCN2CCC(N3CCCCC3)CC2)c1)c1cccc(C(F)(F)F)c1
Cc1cc(Cl)ccc1OC(C)C(=O)N1CCc2ccccc21 (stereo not given)
COc1cc2nc(N(C)Cc3cccc(I)c3)nc(N)c2cc1OC
O=C(Nc1cccc(OC2CCN(Cc3ccsc3)CC2)c1)c1ccc(C(F)(F)F)cc1
CC(C)CCN(Cc1cncn1Cc1ccccc1F)C(=O)c1cncc(-c2ccccc2)c1
Clc1nc2ccccn2c1C=Cc1ccc2ccccc2n1
COc1ccc(-c2cc(Nc3nc(-c4cccc(Cl)c4)nc4ccccc34)ccn2)cc1
COc1ccc(NC(=O)/C=C/c2ccccc2Cl)cc1OCCN1CCC(N2CCCC2)CC1
O=C(Nc1cccc(-c2cccc(-c3nc4ccccc4[nH]3)c2)c1)Nc1ccc(Cl)c(Cl)c1
CCNC(=O)c1ccc(-n2nc(C)cc2-c2ccccc2)cc1
CCN(CC)C(=NCCCCCCN=C(NC(N)=NCc1ccc(Cl)cc1)N(CC)CC)NC(N)=NCc1ccc(Cl)cc1
O=C(/C=C/c1ccc(Cl)c(Cl)c1)NCCCCCCN1CCCN(C(=O)Nc2cccc(Cl)c2)CC1
